PubChem BioAssay (NCI)
About 79,000 compounds went through this panel and 15% of them were active in at least one assay; those are over-represented in the sample as a whole. Calls of active or inactive are those of the source. Cut-off read from the data, not from the text of the source: active = growth inhibition above about 70%; inactive = the rest. Where a SMILES comes first, the peptide text is derived from it. The star is where a group is joined. Boc = CC(C)(C)OC(=O)*

Tests used:
[1] = NCI Yeast Anticancer Drug Screen. Data for the rad50 strain (AID 155);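 note: 0% = growth of vehicle-only cultures of the same strain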; conditions: S. cerevisiae rad50 strain growth inhibition; at 50.0 µM; hits give high values
Summary of the method: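 Yeast carrying a defined DNA repair defect were exposed to test compounds, and growth was compared with vehicle-treated controls to give percent inhibition.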

[2] = NCI Yeast Anticancer Drug Screen. Data for the mec2-1 strain (AID 157); conditions: S. cerevisiae mec2-1 strain, at 50.0 µM, hits give high values
Summary of the method: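 Each compound was tested on mec2-1 yeast, a strain altered in DNA damage repair or cell cycle control. Growth inhibition is reported relative to vehicle.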

[3] = NCI Yeast Anticancer Drug Screen. Data for the sgs1 mgt1 strain (AID 161);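 note: 0% = growth of cultures given vehicle only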; conditions: S. cerevisiae sgs1 mgt1 strain, at 50.0 µM, hits give high values
Summary of the method: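 Inhibition of yeast growth, normalised to vehicle-treated controls, is reported for a strain bearing genetic alterations in DNA damage repair.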

[4] = NCI Yeast Anticancer Drug Screen. Data for the cln2 rad14 strain (AID 165);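 note: 0% = growth equal to vehicle treated cultures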; conditions: S. cerevisiae cln2 rad14 strain, at 50.0 µM, hits give high values
Summary of the method: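 Test compounds were added to cln2 rad14 yeast cultures; inhibition of growth was then determined by comparison with vehicle treatment.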

[5] = NCI Yeast Anticancer Drug Screen. Data for the bub3 strain (AID 167); conditions: S. cerevisiae bub3 mutant strain, at 50.0 µM, hits give high values
Summary of the method: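 Compounds were applied to a genetically altered yeast strain carrying a cell-cycle control defect. Growth inhibition was scored against vehicle-treated controls.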

[6] = NCI Yeast Anticancer Drug Screen. Data for the mlh1 rad18 strain (AID 175); conditions: S. cerevisiae mlh1 rad18 strain growth inhibition; at 50.0 µM; hits give high values
Summary of the method: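 Inhibition values reflect reduced growth of mutant yeast versus vehicle-treated controls following compound exposure; the mutations affect DNA damage repair.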

Measured: growth inhibition

CCOC(=O)CC1c2ccc(O)cc2OC(=O)C1c1ccc(N)cc1 (stereo not drawn)
inactive: [1] -29.1% | [2] -17.5% | [3] -14.8% | [4] -4.6% | [5] -19.2% | [6] -13.6%

O=C(O)/C=C/c1ccncc1
inactive: [1] -1.7% | [2] -6.35% | [3] -7.15% | [4] 3.75% | [5] -0.3% | [6] 5.1%

CCOC(=O)c1c(C)c2c(n1C)CCC(C(=O)OCC)C2=O (stereo not drawn)
inactive: [1] -3.15% | [2] 9.4% | [3] 10.3% | [4] 11.4% | [5] 4.6% | [6] 0.45%

O=C(Nc1ccc(NC(=O)Nc2ccc(C3=NCCN3)cc2)cc1)Nc1ccc(C2=NCCN2)cc1
inactive: [1] -7.7% | [2] 7.15% | [3] 7.65% | [4] -1.7% | [5] -21.1% | [6] -19.6%

O=C1NC(=O)[C@@H](OCC2CCCCC2)[C@@H]2OCC3OC(C(O)C3O)C12 (stereo partly drawn)
inactive: [1] -33.9% | [2] -3.1% | [3] 9.9% | [4] 23.2% | [5] 10.3% | [6] -5.7%

OCC(O)C(O)C(OC1OC(CO)C(O)C(O)C1O)C(O)CO (stereo not drawn)
inactive: [1] -1.05% | [2] 37.8% | [3] 26.9% | [4] -2.2% | [5] 13.8% | [6] -3.2%

CCCCCCCCCCCCCCCCCCCCCCBr
inactive: [1] 4.95% | [2] 4.8% | [3] 16.8% | [4] 21.4% | [5] -2.75% | [6] 14.3%

OC1C2CC3C(C2)C13 (stereo not drawn)
inactive: [1] -25.6% | [2] -12.6% | [3] 2.25% | [4] 4.8% | [5] -18.4% | [6] -25.8%

CCOC(=O)N1CCc2cc(OC)c(OC)c3c2c1cc1cc(OC)c(OC)cc13
inactive: [1] -9.2% | [2] 18.9% | [3] -4.55% | [4] -35.5% | [5] 16.1% | [6] 16.4%

CC(C)CCCC(C)C1CCC2C1CCC1C2CCC2(C)CCC(=O)CCC12C (stereo not drawn)
inactive: [1] 24.8% | [2] -2.85% | [3] -2.55% | [4] -17.8% | [5] 1.6% | [6] -4%

CCOC(=O)c1cc(NC(C)=O)c(C)n1C
inactive: [1] -5.4% | [2] 8.6% | [3] -3.45% | [4] -26.6% | [5] 11.1% | [6] 16.4%

O=C(O)c1cnccn1
inactive: [1] 18.8% | [2] 4.3% | [3] 16.9% | [4] 12.6% | [5] 1.2% | [6] 17.9%

C=CC(=N)N
inactive: [1] 12.3% | [2] 2.4% | [3] -5% | [4] 8.45% | [5] 6.6% | [6] 7.6%

CCCC(C)OC(=O)CC(c1ccccc1)N1CCCCC1 (stereo not drawn)
inactive: [1] 41.7% | [2] -10.1% | [3] 23.4% | [4] -23.6% | [5] 40.2% | [6] 26.5%

CCC1(c2ccccc2)NC(=O)N(N)C1=O (stereo not drawn)
inactive: [1] 0.4% | [2] 28.5% | [3] -8.8% | [4] 9.05% | [5] -0.75% | [6] 1.85%

COc1cc(NS(C)(=O)=O)ccc1Nc1c2ccc(N(C)C)cc2nc2cc(N(C)C)ccc12
inactive: [1] 29.1% | [2] -4.8% | [3] 1.05% | [4] 6.7% | [5] -8.6% | [6] -9.85%

Cc1nc(N)[nH]c(=O)c1CCO
inactive: [1] -1.3% | [2] -23% | [3] -36.6% | [4] 3.3% | [5] -15.1% | [6] -3.8%

CCOC(=O)C(CC(C)C)NC(=O)C(Cc1ccccc1)NC(=O)CNC(=O)OC(C)(C)C (stereo not drawn) (Boc-Gly-Phe-Leu-OEt; configuration not given here)
inactive: [1] 7.65% | [2] 7.35% | [3] 9.45% | [4] -11.7% | [5] 7.2% | [6] 18.2%

Cc1ccc(NC(=O)C2CCN(C)CC2)cc1
inactive: [1] -14.3% | [2] -15% | [3] -16.7% | [4] -23.4% | [5] -8.7% | [6] 7.85%

COc1ccccc1/C=N\NC(=O)c1ccccc1O
inactive: [1] 13.2% | [2] 11.6% | [3] 11.8% | [4] 21.5% | [5] 41% | [6] 11.3%

CC(=O)O[C@H]1CC[C@@]2(C)C(=CC(=O)[C@H]3[C@@H]4CC[C@H]([C@H](C)CCCC(C)C)[C@@]4(C)CC[C@@H]32)C1
inactive: [1] 10.8% | [2] 19.1% | [3] 39% | [4] 36% | [5] 5.9% | [6] 46%

COc1ccccc1Nc1nc(-c2ccc([N+](=O)[O-])o2)cs1
active: [1] 70.6% | [3] 87.1% | [4] 92.8% | [6] 92.3%
inactive: [2] 36.2% | [5] 44%

O=C(Cc1cc2ccccc2[nH]c1=O)Nc1ccccc1
inactive: [1] 9.55% | [2] -7.2% | [3] 6.75% | [4] -27% | [5] -2.2% | [6] -5.55%

CC(C)(O)CCc1ccccc1
inactive: [1] -7.75% | [2] -29.3% | [3] -14.2% | [4] 14.8% | [5] -19.3% | [6] 6.6%

O=C(Nc1cccc(C(F)(F)F)c1)C(=O)C(C(=O)c1ccc(Cl)c(Cl)c1)C1OC(=O)c2ccccc21 (stereo not drawn)
inactive: [1] 34.9% | [2] 19.2% | [3] -1.35% | [4] 63.6% | [5] 45.4% | [6] 37.4%

Cc1ccc(NC(=O)OCC(F)(F)F)cc1NC(=O)OCC(F)(F)F
inactive: [1] 1.9% | [2] 29.3% | [3] 26.1% | [4] -0.9% | [5] 16.8% | [6] 1.95%

CCCNC1=C(OC)C(=O)C(NCCC)=C(OC)C1=O
inactive: [1] -0.3% | [2] 6.8% | [3] 9.15% | [4] -47.5% | [5] 2% | [6] -9.15%

COc1ccc(C(c2cc3c(cc2O)OCO3)N2CCOCC2)c(OC)c1 (stereo not drawn)
inactive: [1] -75.2% | [2] -31.1% | [3] 4.15% | [4] -25.9% | [5] -29.6% | [6] -17.9%

C=CCNC(=S)/N=C/C(C(=O)Nc1ccccc1OC)=C(\C)O
inactive: [1] -17.4% | [2] -19.2% | [3] -27.3% | [4] -9.85% | [5] -34.5% | [6] -16.3%

COc1c(OCC(O)CN2CCCCC2)c2c(C)coc2c2ccoc12 (stereo not drawn)
inactive: [1] 34.5% | [2] 18.6% | [3] 16.1% | [4] 9.25% | [5] 4.15% | [6] 23.1%

COC(=O)C1C2C=CC(CC2)C1C(=O)OC (stereo not drawn)
inactive: [1] 1.9% | [2] 5.65% | [3] -0.3% | [4] -22.1% | [5] -10.8% | [6] 7.95%

CCCCC/C(=N\NC(N)=O)C1=CCCCC1
inactive: [1] 13.1% | [2] 7.6% | [3] -9.6% | [4] -19.9% | [5] -25.4% | [6] 18.4%

C=C(CC(=O)NN)C(=O)NN
inactive: [1] -4.75% | [2] 12.3% | [3] -24.2% | [4] -3.1% | [5] -22.5% | [6] 1.25%

Cc1ccc(OC/C=C/c2ccc([N+](=O)[O-])cc2)cc1
inactive: [1] -1.45% | [2] -9.3% | [3] -7.4% | [4] -58.8% | [5] -4.55% | [6] -19.2%

COCOS(C)(=O)=O
inactive: [1] -4.05% | [2] -14.3% | [3] -2.85% | [4] 4.8% | [5] 9.4% | [6] -3.65%

COC(=O)Cc1onc(-c2ccccc2)c1[N+](=O)[O-]
inactive: [1] -17.3% | [2] -12.2% | [3] -4.8% | [4] 19.9% | [5] 28.9% | [6] 32%

C=CCNC(=S)N1c2ccccc2NC(=O)CC1C (stereo not drawn)
inactive: [1] -45.8% | [2] -9.2% | [3] -20.4% | [4] 13.4% | [5] 13.1% | [6] -15.4%

COC(=O)N1C(c2ccccc2)C=CC(c2ccccc2)N1C(=O)OC (stereo not drawn)
inactive: [1] 12.7% | [2] 11.2% | [3] 10.2% | [4] 4.3% | [5] 17% | [6] 18.2%
